# An excerpt weighted towards active compounds, which were near 3.5% of everything screened.
# TROY NFkB inh: inhibitors of TROY-driven NF-kB signaling, primary screen, Q293 LMP1-TROYcd cells, NF-kB luciferase, uHTS. inhibition, % at 10 µM. Q293 LMP1-TROYcd NF-kB luciferase reporter, 4 h. AID 1347056, 2019. hit rate 0.98% among 360,000;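 active = compounds whose plate-normalised and pattern-corrected inhibition of the luciferase reporter signal at the single screening dose is 50% or more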
# TWEAK Fn14 block: inhibitors of TWEAK-Fn14 signaling, primary screen, luciferase reporter cells, uHTS; TWEAK-stimulated Fn14 reporter cells, luciferase luminescence, 8 h; AID 1159606, 2016; inhibition, % at 10 µM; hit rate 2% among 360,000; in the data active = inhibition above about 50%
# PPC-1+TRAIL kill: compounds killing PPC-1 cancer cells with TRAIL present, primary screen, TRAIL potentiator project, ATPLite luminescence, uHTS | PPC-1 cells + TRAIL, ATPLite viability luminescence | cell killing (% activity), % at 4 µM or 5 µM | hit rate 0.41% among 220,000;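 active = cell killing above 50% in the first pass at 4 µM, then a duplicate retest at 5 µM averaging 50% or more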;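 also: plate controls were cells with TRAIL plus DMSO for no effect and medium-only wells lacking cells for full effect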
# HSP90 refold inh: HSP90 inhibitors, primary screen, cell lysate, luminescence; Rabbit reticulocyte lysate, luciferase refolding luminescence, 3 h; inhibition, % at 5.6 µM; hit rate 0.91% among 290,000; AID 1789, 2009;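 active = inhibition above the screen-wide mean plus 3 SD, computed separately per campaign, cut at about 16% in these data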;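 also: 0% = DMSO wells and 100% = 60 µM geldanamycin wells; inhibitors lower the luminescence because luciferase stays unfolded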
# C8 TRAIL sens: viability loss with TRAIL in NB7+C8 cells, primary screen, TRAIL sensitizer project, cell-based, ATPlite luminescence; inhibition (viability loss, TRAIL sensitization), % at 10 µM; AID 624354, 2012; hit rate 1% among 360,000;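 active = compounds causing at least 50% loss of cell viability in the single-dose screen, relative to plate controls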
# Platelet DG rel: inhibitors of platelet dense granule secretion, primary screen, cell-based, MLPCN, human platelets; inhibition, %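 (compounds screened at 7.5 µM in platelet-rich plasma)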; hit rate 0.22% among 300,000; human platelet-rich plasma, SFLLRN dense granule ATP release, luminescence; AID 1663, 2009;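 active = mean replicate score, as percent of positive control, at or above 50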
# An asterisk follows results filed as active; nt = no result shown.
SMILES,TROY NFkB inh,TWEAK Fn14 block,PPC-1+TRAIL kill,HSP90 refold inh,C8 TRAIL sens,Platelet DG rel
CN1C(=O)/C(=C\c2ccc(N(C)C)cc2)OC1=S,-43.7,-26.5,nt,-4.2,4.4,-3.7
Oc1ccc(-c2csc(NCc3ccco3)n2)cc1,-10.1,-21.6,0.1,-2.9,4.7,5.6
COC(=O)Cc1ccc(NC(=S)N2CCCC(CO)C2)cc1 (stereo not given),-43.1,-3.5,63.0*,4.4,75.2*,-87.2
CCOc1ccc(-c2cc(C(=O)N3CCC(C)CC3)c3ccccc3n2)cc1,-36.3,4.0,nt,0.5,54.0*,8.1
CC(C)Oc1cccc(NC(=O)C2(C)CCN2C(=O)C(C)C)c1 (stereo not given),-1.9,2.8,nt,nt,-9.7,nt
CN(CC(=O)Nc1ccccc1Br)C(=O)C(Cc1ccccc1)NC(=O)c1ccccc1 (stereo not given),17.7,8.5,nt,-1.3,8.7,59.1*
O=C(Nc1cccc(Cl)c1)Nc1c[nH]c(=O)[nH]c1=O,-5.1,10.2,nt,0.7,0.6,-2.0
Cc1ccc(NC(=S)Nc2ccc(C(C)C)cc2)cc1S(=O)(=O)N1CCCCCC1,16.8,67.3*,24.6,-3.8,27.9,0.3
CN(C)CCCN(C(=O)c1ccc(C(=O)c2ccccc2)cc1)c1nc2cc3c(cc2s1)OCO3,9.2,-24.0,nt,4.8,52.8*,1.9
O=C(COc1cccc(NC(=O)c2cccc([N+](=O)[O-])c2)c1)c1ccc(Br)cc1,38.7,71.1*,-9.5,4.4,-2.4,17.6
N#C/C(=C\c1ccncc1)c1nc2ccccc2o1,-16.9,-17.5,-39.8,3.3,-14.0,30.3
COc1cc(C(=O)Nc2nc3ccccc3[nH]2)ccc1OC(F)F,-6.7,26.2,-8.5,-1.4,47.5*,3.3
CCC(CC)N=C1NS(=O)(=O)c2cc([N+](=O)[O-])ccc21,15.5,-5.1,4.2,-3.2,-4.1,9.0
COCOc1cccc(CN2CCC(C)(Oc3cccc(OC)c3)C2)c1 (stereo not given),-8.2,12.7,nt,nt,1.0,nt
COc1ccc(-c2csc(NC(C)c3nc4cc(Cl)c(Cl)cc4n3CCCO)n2)cc1 (stereo not given),55.1*,47.8,nt,nt,21.6,7.2
COc1ccccc1NC(=O)Nc1cc(F)ccc1F,-41.7,-2.6,1.1,-1.2,3.6,-8.8
C=Cc1ccc(Cn2c(C)c(C(=O)NCc3cccc(C(F)(F)F)c3)sc2=O)cc1,1.1,2.6,nt,nt,50.8*,nt
O=C(N/N=C/C(Cl)=C/c1ccccc1)c1ccccn1,-44.6,-1.7,45.1,3.9,56.2*,18.0
COc1cc(/C=N/NC(=O)c2ccncc2)ccc1OC(=O)c1ccccc1Cl,32.8,16.6,-14.0,-1.7,-8.8,-0.3
COc1ccc2oc(C(=O)Nc3nnc(C)s3)c(C)c2c1,11.8,67.7*,nt,nt,70.4*,nt
COc1cccc2cc(C(=O)N3CCc4ccccc43)c(=O)oc12,13.5,50.4*,11.2,4.5,-15.2,-1.5
COCCN(C(=O)c1ccc(N2CCCC2=O)cc1)c1c(N)n(Cc2ccccc2)c(=O)[nH]c1=O,8.2,10.7,nt,nt,-10.2,nt
COc1cc(OC)cc(-c2cc3cc4c(cc3cn2)OCO4)c1,-61.8,21.4,nt,nt,72.0*,nt
O=C(C/C=N/OCc1c(Cl)cccc1Cl)c1cnc(-c2ccccc2)s1,53.7*,-15.8,14.1,-2.7,1.7,-45.1
COc1cc(-n2c(C)nc3cccnc32)c(Cl)cc1C(=O)O,-13.2,-12.3,nt,-0.1,-2.2,0.7
SMILES,TROY NFkB inh,TWEAK Fn14 block,PPC-1+TRAIL kill,HSP90 refold inh,C8 TRAIL sens,Platelet DG rel
CCn1cnc2cc(NCc3ccc(N(C)C)cc3)ccc21,67.2*,65.2*,4.9,6.2,19.5,-1.5
CC1CC(=O)NN=C1c1ccc(N)c([N+](=O)[O-])c1 (stereo not given),10.6,2.4,13.1,0.9,0.0,60.9*
CCOc1ccc(N2C(N)=NC(N)=NC2(C)C)cc1,-3.0,13.9,33.3,1.6,74.7*,-1.0
Cc1ccc2nc(NC(=O)c3ccc4ncsc4c3)sc2c1,19.6,20.4,32.2,6.3,39.1,-4.7
Cc1ccc(N(C(=O)Cc2cccs2)C(C(=O)NC2CCCCC2)c2ccccn2)cc1C (stereo not given),-7.5,-5.3,10.0,-1.0,-4.5,-1.3
COc1ccc(-c2ccc3sc4ccccc4c(=O)c3c2)cn1,-76.2,10.8,nt,nt,65.9*,13.6
O=C(c1cccc(S(=O)(=O)N2CCN(c3ccccc3)CC2)c1)N1CCN(c2ccccc2O)CC1,5.3,11.0,nt,nt,-10.8,15.9
O=C1[C@H]2[C@@H](/C=C/c3ccccc3)N3C(=O)CN(CC4CC4)C(=O)[C@@]3(Cc3ccccc3)[C@H]2C(=O)N1c1ccccc1,-27.8,-17.9,nt,-2.4,54.9*,-0.5
Cc1ccc(S(=O)(=O)N(C)C)cc1NC(=O)C1CCCCC1,-6.5,12.3,7.1,-2.9,2.2,4.7
CC(=O)c1ccc(NC(=S)N2CCCC(CO)C2)cc1 (stereo not given),-15.4,1.0,34.1,1.7,19.4,18.1
N#Cc1cc2c(nc1SCC(=O)Nc1nccs1)CCCCC2,38.0,24.4,66.8*,19.7*,58.5*,8.5
CSc1ccccc1NC(=O)COc1ccc(Cl)cc1Cl,-56.7,9.7,-4.5,2.5,-7.4,4.0
Oc1ccc(-c2cnc(-c3ccc(O)cc3)nc2)cc1,-50.4,7.4,nt,11.8,80.3*,13.9
CN(C)c1cccc(NC(=O)C2(C)Cc3c(-c4cccnc4)ccnc3O2)c1 (stereo not given),-2.8,-35.2,nt,nt,-8.4,nt
COC(=O)C(C)N1C(=O)S/C(=C\c2cc(C)n(-c3ccccn3)c2C)C1=O (stereo not given),-11.6,25.2,30.8,13.0,60.4*,8.3
Cc1ccccc1OCC(=O)N=Nc1c(O)n(C)c2ccccc12,-36.0,-21.1,-0.3,-4.9,1.6,6.2
Cc1cc(=O)n2c3c(c4c(cc13)c(CN(C)C)cc(=O)n4C)OC2,52.2*,-23.6,nt,nt,5.0,nt
CCOc1ccc(Nc2ncnc3ccc([N+](=O)[O-])cc23)cc1,51.2*,77.2*,8.3,3.0,15.2,-12.0
O=C(Nc1ccccc1[N+](=O)[O-])c1cncc(Br)c1,8.4,103.9*,-3.3,-3.0,-12.0,2.9
COc1cc2c(cc1OC)C(c1ccc(-c3ccc(Cl)cc3Cl)o1)=NCC2,35.2,50.4*,14.9,3.5,24.9,-0.9
COC(=O)c1sc2nc(C)cc(C)c2c1N,-26.2,-0.8,34.0,0.0,0.3,0.1
COc1cc([N+](=O)[O-])cc(/C=N/NC(=O)C(C)Nc2cccc3ccccc23)c1O (stereo not given),57.2*,86.9*,20.6,6.1,14.5,-0.9
CC(C)CC1COC(=O)N1 (stereo not given),-7.9,7.2,nt,-5.9,-0.4,2.6

# Screening data (PubChem BioAssay)
